# Compound activity as filed in PubChem.
# sEH inhibitor: soluble epoxide hydrolase (human) inhibition | inhibition, % at 2 µM | AID 707 | P34913 | recombinant human sEH enzymatic activity assay | hit rate 0.34% among 91,000; in the data active means inhibition above about 80%
# sEH activator: activators of human soluble epoxide hydrolase; P34913; purified human sEH enzymatic activity, activator screen; activation, % at 2 µM; hit rate 0.04% among 91,000; in the data active means activation above about 37%
# CYP2C19 activ: cytochrome P450 2C19 (human) activation. P33261. recombinant CYP2C19, luciferin-H EGE luminescence; stronger effect = higher value; 0 = fully inhibited enzyme, 1 = untreated enzyme. activation factor at 5 µM. 96,000 tested, under 10 active;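 active means activation factor of at least 2 at 5 µM in the primary screen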;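 further: 0 = wells with 2.5 mM tranylcypromine and 1 = vehicle-only wells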
# Target sequence (P33261 whole entry, looked up): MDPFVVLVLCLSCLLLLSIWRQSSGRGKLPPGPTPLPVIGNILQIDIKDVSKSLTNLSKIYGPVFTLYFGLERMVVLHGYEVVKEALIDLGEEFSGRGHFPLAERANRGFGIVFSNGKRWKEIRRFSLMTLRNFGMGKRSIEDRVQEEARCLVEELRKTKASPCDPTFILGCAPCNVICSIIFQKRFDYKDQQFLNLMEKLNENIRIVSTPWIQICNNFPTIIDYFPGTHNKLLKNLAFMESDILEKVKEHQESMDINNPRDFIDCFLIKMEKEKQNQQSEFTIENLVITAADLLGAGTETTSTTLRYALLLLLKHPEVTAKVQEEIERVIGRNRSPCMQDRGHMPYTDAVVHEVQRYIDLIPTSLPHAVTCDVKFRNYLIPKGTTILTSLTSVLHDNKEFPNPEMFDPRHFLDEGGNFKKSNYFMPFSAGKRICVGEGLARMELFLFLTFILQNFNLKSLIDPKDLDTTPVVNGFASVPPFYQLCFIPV
# CYP2C19 inhib: inhibitors of human CYP2C19; P33261; CYP2C19 Supersomes, luciferin-H EGE luminescence, 30 min; hit rate 21% among 96,000; inhibition, % at 5 µM; AID 778;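 active means CYP2C19 inhibition above a set limit at 5 µM in the primary screen, cut at about 50% in these data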;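 further: plate controls were negative control wells for no effect and 2.5 mM tranylcypromine positive control for full effect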
# CYP2C9 inh: inhibitors of human CYP2C9 | inhibition, % at 5 µM | P11712 | hit rate 20% among 96,000 | AID 777 | CYP2C9 Supersomes, luciferin-H conversion, luminescence;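 active means blocking of liver enzyme CYP2C9 beyond about 50% at 5 µM, limit read from the data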
# CYP2C9 act: increases human cytochrome P450 2C9 activity; hit rate 1.4% among 96,000; activation factor at 5 µM; recombinant CYP2C9, luciferin-H conversion, luminescence; stronger effect = higher value; factor 1 = untreated enzyme, 0 = blocked; AID 1024;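 active means activation factor of 2 or more for CYP2C9 at a 5 µM dose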;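 further: 0 = sulfaphenazole-blocked wells and 1 = vehicle-only wells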
# The depositor's hits bear a star; nt = no result shown. In the library only some 27% were active in any assay of this set; here they are far more common.
SMILES,sEH inhibitor,sEH activator,CYP2C19 activ,CYP2C19 inhib,CYP2C9 inh,CYP2C9 act
COc1ccc(-n2c(C)cc(C(=O)CSc3nnc(-c4ccoc4C)n3C)c2C)cc1,0.3,0.1,0.4,56.6*,54.0*,0.5
O=C(COC(=O)c1cccnc1)Nc1ccc(F)cc1,8.7,-6.0,0.2,84.4*,33.2,0.7
Cc1ccnc(SCC(=O)n2c3c(c4ccccc42)CC(C)CC3)n1 (stereo unspecified),-12.3,14.3,0.8,23.8,10.6,0.9
CC(C)OCP(=O)(c1ccccc1)c1ccccc1,0.9,0.1,1,0.4,2.5,1
N#CC1=C(N)Oc2n[nH]c(-c3cccs3)c2C1c1cccs1 (stereo unspecified),-16.5,18.1,1,3.9,15.3,0.8
O=C(NCc1ccccc1)NC1(C(=O)N2CCN(c3ccccc3)CC2)CCCCC1,-4.7,7.8,0.4,57.3*,32.7,0.7
CCc1ccc2oc(=O)cc(CN3CCC(C)CC3)c2c1,-0.4,1.4,0.7,25.3,26.5,0.7
Cc1ccc2nc(-c3ccccc3)cc(C(=O)NCCCn3ccnc3)c2c1,11.1,-8.5,0.2,81.1*,98.0*,0
Cc1ccc(CNC(=O)C2CCCN(Cc3cnn(-c4ccccc4)c3-n3cccc3)C2)cc1 (stereo unspecified),16.1,-17.2,0.8,20.2,43.6,0.6
COc1cc(/C=C2\S/C(=N/S(=O)(=O)c3ccccc3)NC2=O)c([N+](=O)[O-])cc1OC,-0.4,0.3,nt,nt,nt,nt
O=C(NC(C(=O)N/N=C/c1cccc2ccccc12)c1n[nH]c(=O)c2ccccc12)c1ccccc1 (stereo unspecified),10.8,-13.3,0.7,32.7,56.1*,0.4
Cc1[nH]nc2c1C(c1ccc(OC(=O)c3ccco3)cc1)C(C#N)=C(N)O2 (stereo unspecified),4.5,-2.7,0.6,44.1,58.0*,0.4
N#Cc1c(-n2ccnc2)cccc1-n1ccnc1,-6.3,8.5,0.2,80.7*,94.5*,0.1
CC1Cc2ccccc2N1C(=O)CSc1nnnn1C (stereo unspecified),1.1,-2.8,0.6,42.6,-7.0,1.1
O=S(=O)(Cc1ccc(Cl)cc1)N1CCCC1,8.1,-4.8,0.1,93.0*,7.4,0.9
CCOC(=O)c1c(NC(=O)CSc2nnc(CNc3ccc(F)cc3)o2)sc(C(C)=O)c1C,3.3,-3.5,0.1,89.2*,94.5*,0.1
O=C(NCCN1CCOCC1)c1csc2c1CCCC2,22.7,-20.4,1.1,-9.4,-11.8,1.1
COc1ccc(NC(=O)CN(C)S(=O)(=O)c2ccc3c(c2)OCCO3)c2ncccc12,6.0,-8.0,0.8,20.7,-88.3,1.9
COC(=O)C1ON2OC(C(=O)OC)C(C(=O)OC)C2C1CC(C)=O (stereo unspecified),-7.5,7.5,1,-2.0,2.1,1
CC(=O)OCCn1c(=O)c2cc3c(=O)n(CCOC(C)=O)c(=O)c3cc2c1=O,nt,nt,1.1,-6.7,0.0,1
CC(C)CN(CC(C)C)C(=O)CS(=O)(=O)Cc1ccccc1,19.8,-18.8,0.4,62.3*,32.9,0.7
CCOC(=O)C(C)Oc1ccc(=O)n(-c2ccccc2)n1 (stereo unspecified),2.5,-1.1,0.7,33.3,2.1,1
CCOC(=O)C(C)Sc1cc(CS(=O)(=O)c2ccccc2)nc(-c2ccccc2)n1 (stereo unspecified),1.0,1.1,0.2,77.0*,95.8*,0
O=C(Nc1ccc2c(c1)oc1ccc(S(=O)(=O)N3CCCC3)cc12)C1CC1,11.1,-9.8,0.8,22.9,53.0*,0.5
Cc1ccc(S(=O)(=O)N2CCOCC2)c(C)c1-n1cnnn1,8.7,-6.5,1.1,-8.6,-197.6,3*
SMILES,sEH inhibitor,sEH activator,CYP2C19 activ,CYP2C19 inhib,CYP2C9 inh,CYP2C9 act
Clc1cccc(Cl)c1CSc1nnc(CN2CCOCC2)n1-c1ccccc1,7.5,-6.2,0.7,33.2,6.7,0.9
COc1ccc(CN(C)CC(=O)c2c(N)n(Cc3ccccc3)c(=O)n(C)c2=O)c(OC)c1,-2.1,4.2,0.9,6.2,5.4,0.9
CCc1nc(SCC(=O)NCCc2ccc(OC)c(OC)c2)c2c(=O)n(C)c(=O)n(C)c2n1,-7.8,12.5,1,-2.7,-2.6,1
COC(=O)c1ccc(Cl)c(NC(=O)CN2CCN(Cc3ccccc3)CC2)c1,-5.4,6.9,0.7,28.1,9.6,0.9
CCc1ccc(N2CCCn3c2nc2c3c(=O)n(CCN3CCOCC3)c(=O)n2C)cc1,nt,nt,0.9,7.3,6.7,0.9
CC(=O)Nc1ccc(SCC(=O)OCC(=O)NC(=O)NCc2ccco2)cc1,-6.7,9.9,0.8,19.5,66.4*,0.3
CCOc1ccc(C(=O)C2CCN(CC(=O)Nc3ccccc3N3CCOCC3)CC2)cc1,5.4,-3.1,0,99.1*,96.3*,0
Fc1ccc(CSc2nncn2NC/C=C/c2ccccc2)cc1,0.3,1.5,0.3,69.0*,24.8,0.8
C=CCn1c(-c2ccc(Cl)cc2)c[nH]c1=S,21.5,-21.1,0.3,66.4*,42.3,0.6
CC(C)c1ccc(-c2nnn(Cc3nc4ccccc4s3)n2)cc1,-6.3,5.0,0.9,11.5,51.1*,0.5
c1ccc(-c2cnc(CSc3nnc4ccccn34)o2)cc1,nt,nt,0.3,70.5*,30.7,0.7
O=C(Nc1c(F)cc(F)cc1Br)c1cc(-c2ccc(O)cc2)on1,-17.9,20.0,0.1,87.3*,-57.7,1.6
c1ccc(-c2noc(-c3cccnc3)n2)cc1,4.0,-2.2,0.9,13.3,4.1,1
CCOC(=O)N1CCN(S(=O)(=O)c2cc(C)c(C)cc2C)CC1,9.0,-8.9,nt,nt,nt,nt
COc1ccc(-c2nc(C#N)c(N3CCOCC3)o2)cc1OC,nt,nt,0.8,20.8,-11.5,1.1
COc1cc2cc(CN(Cc3cccnc3)C(=O)NCc3ccccc3)c(=O)[nH]c2cc1OC,3.9,-5.9,0.5,51.7*,37.3,0.6
Cc1cc(C)c(NN=c2c(=O)c3ccccc3c2=O)c(C)c1,-16.8,16.5,1,4.0,17.7,0.8
COc1cccc(-c2nc3n(n2)C(c2cccs2)C(C(=O)Nc2cccnc2)=C(C)N3)c1 (stereo unspecified),nt,nt,0.2,77.0*,98.7*,0
O=C(CN1CCc2ccccc2C1)Nc1ccccc1N1CCCCCC1,8.8,-10.1,0.1,90.0*,72.6*,0.3
CCOC(=O)CSc1nnc(Cn2nnc(-c3ccccc3)n2)n1CC,12.5,-12.6,1,-0.8,-2.0,1
Clc1c(-c2nnc3n2CCC3)sc2ccccc12,nt,nt,0.8,15.8,-201.4,3*
CCCNS(=O)(=O)c1ccc(NC(=O)c2cccnc2)cc1,12.4,-10.6,0.6,37.7,97.6*,0
CCC(C)(C)n1nnnc1C(c1cc2cc3c(cc2[nH]c1=O)OCO3)N1CCN(C)CC1 (stereo unspecified),-11.2,10.3,1,0.0,12.5,0.9
N#Cc1nc(-c2cccs2)oc1N1CCN(Cc2ccccc2)CC1,1.1,0.1,0.8,19.3,-17.1,1.2
Cn1c(=Nc2ccccc2)sc2ccccc21,8.4,-6.7,0.2,81.2*,41.4,0.6
